TDP1 cell noCPT = qHTS for Inhibitors of human tyrosyl-DNA phosphodiesterase 1 (TDP1): qHTS in cells in absence of CPT | 15% of 420,000 active | DT40 Tdp1-/- hTDP1 cells, no CPT, ATP luminescence, 48 h | Potency, µM (series often up to 46.2 µM), without a hit: top-dose activity change, negative = growth inhibition, actives largely listed as inhibitors; also: nearly all actives have a fitted effect of over 55% in size
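Chicken DT40 Tdp1-/- cells stably complemented with human TDP1 were seeded at 400 cells/well with DMSO in place of 20 nM camptothecin. After compound pinning, cells grew at least 48 hr at 37 °C; viability read by CellTiter-Glo luminescence.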
KB-3-1 cytotox = KB-3-1 parental cell cytotoxicity. KB-3-1 viability, CellTiter-Glo ATP luminescence, 72 h. Potency, µM (doses to about 46.1 µM), hits mostly cytotoxic. 1.4% of 400,000 active. AID 1347075; also: nearly all actives have a fitted effect of over 60% in size
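Multi-concentration cytotoxicity screen in KB-3-1 cells grown in DMEM lacking phenol red with 10% FBS. After 72 h at 37 °C with compound, ATP-dependent luminescence was recorded.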
HT1080-NT tox = kills 2HG-producing HT-1080-NT fibrosarcoma cells; HT-1080-NT fibrosarcoma viability, CellTiter-Glo ATP luminescence, 48 h; Potency, µM (highest dose often 46.1 µM), inactives show top-dose activity, negative = less viability, hits mostly cytotoxic; 1.6% of 360,000 active; AID 686970;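 also: NT is the 2HG producing partner of a matched IDH1 knockdown line; 0% = DMSO-treated cells and -100% = media-only wells without cells; nearly all actives have a fitted effect of over 55% in size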
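Viability by CellTiter-Glo luminescence after 48 h compound exposure at 37C of HT-1080-NT cells (750/well, RPMI, 5% FBS). % activity scaled between DMSO wells and medium-only wells, then curve-fitted and categorized by curve class.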
DT40 TDP1 CPT = DT40-hTDP1 cell growth loss with CPT; chicken DT40 Tdp1-/-;hTDP1 cells + 20 nM CPT, ATP luminescence, 48 h; Potency, µM (doses to about 46.2 µM), for inactives: at the top dose activity change, negative = growth inhibition, usual class: inhibitors; 12% of 420,000 active; AID 686979; also: nearly all actives have a fitted effect of over 55% in size
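Chicken DT40 Tdp1-/- cells complemented with human TDP1, 400 cells/well, exposed to compounds plus 20 nM camptothecin for at least 48 h at 37 C; viability read as ATP content by CellTiter-Glo luminescence.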
HT1080 IDH1KD tx = kills HT-1080 cells with IDH1 knockdown | AID 686971 | HT-1080 IDH1 knockdown viability, ATP luminescence, 48 h | Potency, µM (top dose mostly 46.1 µM), for inactives: top-dose activity, negative = toxicity, hits mostly cytotoxic | 2% of 360,000 active;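 also: 0% = DMSO wells and -100% = cell-free medium wells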
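In this qHTS, HT-1080 cells depleted of IDH1 are exposed for 48 h at 37 °C to compound titrations. Toxicity is scored from CellTiter-Glo luminescence, with DMSO as full viability and medium alone as none.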
KB-V1 MDR tox = KB-V1 MDR subline cytotoxicity; Potency, µM (series often up to 46.1 µM), usual class: cytotoxic; AID 1347076; KB-V1 MDR cells viability, CellTiter-Glo, 72 h; 3.4% of 400,000 active; also: nearly all actives have a fitted effect of over 60% in size
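Potencies derive from concentration-effect curves fitted to normalized luminescence (CellTiter-Glo) of KB-V1 cells treated for 72 h at 37 degrees C in phenol-red-free DMEM containing 10% FBS.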
* marks the source's active call; other numbers are inactive results; i = inactive; ? = inconclusive; · = no result shown; [ ] = another dose, or the depositor's remark. Most compounds without a hit are left out; they make up all but 19% or so of the library. Calls follow the shape of the dose curve; as a rule, active = well fitted curve in the direction sought with a large enough effect; inconclusive = small, poorly fitted or top-dose-only effect, or another doubt; inactive = no such curve, though single readings can be large; an effect the other way counts as inactive or inconclusive. Unless noted, % is scaled to controls: 0 for no effect and ±100 for the full control effect; potency is read from the fitted curve at half-maximal effect.

SMILES	TDP1 cell noCPT	KB-3-1 cytotox	HT1080-NT tox	DT40 TDP1 CPT	HT1080 IDH1KD tx	KB-V1 MDR tox
COc1ccc(CCNC(=O)CCCCn2c(=O)c3ccccc3n(CC(=O)Nc3ccc(C)cc3C)c2=O)cc1OC	-22%	i	·	-27%	·	i
C=CCC[C@H](Cc1ccc(F)cc1)C(=O)OC[C@@H](Cc1c[nH]c2ccccc12)NC(=O)[C@H](CC=C)CC(=O)N(CCO)Cc1ccccc1	?	?	?	18µM*	?	?
CCN(CC)S(=O)(=O)c1cccc(-c2nnc(SCCCC(=O)c3ccccc3)o2)c1	?	i	3%	?	-10%	?
COc1ccc(OCCNC(=O)c2ccc(C)cc2)cc1	15%	i	9%	15%	11%	i
O=C(CN(c1cccc(C(F)(F)F)c1)S(=O)(=O)c1ccc(Cl)c([N+](=O)[O-])c1)NCc1ccccc1	?	i	-1%	-23%	-2%	i
Cc1cc2ncn(CCOc3ccccc3C#N)c2cc1C	?	i	-10%	-21%	-13%	?
O=C(CSc1nc2ccccc2n1Cc1ccccc1F)NCc1ccccc1	16µM*	i	·	?	·	i
CC(=O)N1CCC2(CC1)CCN(C(=O)Nc1cccc(C#N)c1)CC2	0%	·	·	1%	·	·
CN1OC[C@@H]2CN[C@H](c3ccc(-c4cc5ccccc5o4)cc3)C[C@@H]21	23µM*	i	?	16µM*	-26%	i
COc1ccc([C@H]2C(C#N)=C([S-])N[C@](C)(O)[C@@H]2[n+]2ccccc2)cc1	-20%	i	4%	1%	0%	i
O=S1(=O)C[C@@H](N2CCN(c3ccccn3)CC2)[C@H](COCc2ccccc2)N1	-12%	i	0%	-6%	13%	i
Cc1csc2ncnc(N3CCN(C(=O)Nc4ccc(OC(F)(F)F)cc4)CC3)c12	5.8µM*	?	?	10µM*	-20%	i
Cc1ccc(CNC(=O)C2CCN(C(=O)c3cnn(-c4ccccc4)c3-n3cccc3)CC2)cc1	9.2µM*	·	·	12µM*	·	·
O=C(/C=C\c1cn(-c2ccccc2)nc1-c1ccccc1)Nc1nccs1	?	?	15µM*	15µM*	21µM*	?
C/C(CC(C)C)=N\Nc1ccc(S(N)(=O)=O)cc1[N+](=O)[O-]	?	i	-18%	-1%	-30%	i
CCOC(=O)N1CCC(NC(=O)c2ccc3c(c2)N(C)CCS3)CC1	?	i	-29%	?	-7%	i
Clc1cccc(Cl)c1/C=C/c1ccn[nH]1	10µM*	?	?	18µM*	?	i
Cc1cc(NC(=O)CCCN2C(=O)/C(=C/c3ccccc3Cl)SC2=S)no1	?	?	1%	?	-2%	21µM*
CSc1nc2c([nH]c3ccccc32)c(=O)n1-c1ccc(F)cc1	?	i	·	?	·	i
CC(C)C[C@H]1CN([C@@H](Cc2ccccc2)CN2CCC[C@@H]2CN2C(=O)C(=O)NC[C@@H]2Cc2ccccc2)C(=O)C(=O)N1CC1CCCCC1	16µM*	?	?	21µM*	16µM*	i
O=C(NNc1ccc([N+](=O)[O-])cc1[N+](=O)[O-])c1ccco1	21µM*	?	18µM*	15µM*	?	i
CC(=O)c1ccc(S(=O)(=O)NCC(=O)NC(c2nc3ccccc3[nH]2)C(C)C)cc1 (stereo not given)	?	i	-2%	?	-1%	?
CC(C)COC(=O)C1[C@H]2C(=O)N(Cc3cccs3)C[C@]23C=C[C@H]1O3 (stereo not given in full)	3%	i	7%	-5%	-7%	i
O=C(c1ccccc1)c1ccc(OCC(O)CNCc2ccc(F)cc2)cc1 (stereo not given)	-25%	i	?	-2%	21µM*	23µM*
N#Cc1ccc(OCC(O)CN2CCN(C(c3ccccc3)c3ccccc3)CC2)cc1 (stereo not given)	18µM*	i	?	?	-28%	i
